# Lassa entry inh: inhibitors of Lassa virus binding or cell entry; Potency, µM (doses to about 37.9 µM), for the others: at the top dose activity change, negative = inhibition, actives largely listed as inhibitors; AID 540256; Lassa virus pseudotype entry inhibition, cell reporter; hit rate 1.2% among 300,000; calls by dose curve; tested in HEK293 cells; also: potency is read from the fitted curve at half-maximal effect; % is scaled to controls: 0 for no effect and ±100 for the full control effect; nearly all actives have a fitted effect of over 50% in size
# Shiga toxin inh: blocks Shiga toxin action in Vero cells; Vero cells, Shiga toxin protein synthesis inhibition reporter; inhibition, % at 38.7 µM; hit rate 9.2% among 290,000; AID 2315; in the data active = inhibition mostly above about 28%, no sharp cut-off; inactive = mostly below about 43%; also: 0% is about no effect
# CHX counter: counter-screen for Shiga toxin inhibitors: cycloheximide protein synthesis inhibition; max response, %; cell reporter, cycloheximide protein synthesis inhibition counterscreen; hit rate 12% among 300,000; AID 2314; in the data active = max response mostly above about 13%, no sharp cut-off; inactive = mostly below about 14%; also: read at 38.3 µM for the half of the compounds with a filed dose; 0% is about no effect
# MARV entry inh: Marburg virus entry inhibition | Marburg virus pseudotyped entry inhibition, cell reporter | Potency, µM (series often up to 37.8 µM), without a hit: at the highest dose activity change, negative = inhibition, actives largely listed as inhibitors | hit rate 1.8% among 300,000 | AID 540276; calls by dose curve; tested in HEK293 cells; also: potency is read from the fitted curve at half-maximal effect; % is scaled to controls: 0 for no effect and ±100 for the full control effect
# AMA1 RON2 block: inhibitors of Plasmodium falciparum AMA1-RON2 interaction; AlphaScreen AMA1-biotinylated RON2 peptide binding; AID 720542; hit rate 0.2% among 360,000; Potency, µM (top dose mostly 58.2 µM), for inactives: top-dose activity change, negative = inhibition, most hits filed as inhibitors; active = well fitted inhibition curve with a large enough effect; inconclusive = small, poorly fitted or top-dose-only effect; inactive = no such curve, though single readings can be large or run the other way;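 also: potency is read from the fitted curve at half-maximal effect; 0% = vehicle wells and -100% = peptide control; nearly all actives have a fitted effect of over 45% in size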
#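 AMA1 (3D7) with his tag at 25 nM final met compounds first, then biotinylated RON2 peptide at 25 nM; detection used donor plus acceptor beads, 10 µg/mL apiece, read by AlphaScreen after 30 min at room temperature.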
# An asterisk follows results filed as active; ? = inconclusive; . = not tested or not shown; [ ] = dose if it differs, or a comment. Many of the other results were omitted from the sample, so hits are more common in it than they were.
SMILES,Lassa entry inh,Shiga toxin inh,CHX counter,MARV entry inh,AMA1 RON2 block
O=C(Nc1ccc(F)cc1)C1CCN(S(=O)(=O)c2cccs2)CC1,.,13,6,.,-5%
Cc1ccc(N2C(=O)C3C4C=CC(CNC(=S)Nc5ccc(F)cc5)(O4)C3C2=O)cc1 (stereo not given),-2%,-44,7,?,10%
O=C(O)c1cccc2c1/C(=N/Nc1ccc([N+](=O)[O-])cc1[N+](=O)[O-])c1ccccc1-2,.,-5,-1,.,-7%
COc1cccc(NC(=O)Cc2ccccc2)c1,.,16,-3,5%,2%
CCc1nnc(NS(=O)(=O)c2ccc(NS(=O)(=O)c3ccc(NC(C)=O)cc3)cc2)s1,.,-12,-2,.,.
O=c1[nH]c(-[n+]2ccc3ccccc3c2)c(/C=N/N=C(\[O-])c2ccccc2)s1,.,40,17*,.,108%
O=C(C[n+]1cc(-c2ccccc2)n2c1CCC2)Nc1nc(-c2ccccc2)cs1,10%,1,12,20%,-4%
O=C(C1CCCC1)N1CCN(S(=O)(=O)c2ccc(F)cc2)CC1,-15%,-5,7,-11%[46.1 µM],34%
O=C(CCNS(=O)(=O)c1ccccc1)N1CCCCCCC1,18%,.,.,8%[46.1 µM],-6%
CCCC(=O)N1c2nc(-c3ccco3)nn2C2(CCCCC2)[C@@H]2CCCC[C@@H]21,-6%[46.1 µM],.,.,?,.
CCNc1nc2cccnc2s1,.,38,26*,.,-1%
O=C(OCC(=O)N1CCOCC1)c1ccccc1Cc1ccccc1,.,60*,39*,.,-3%
c1ccc(OCCN2CCOCC2)cc1,.,0,-2,.,14µM*
COc1ccc(CS(=O)(=O)/C(Cl)=C(/Cl)C(=O)Nc2ccc(OC)nc2)cc1,6.3µM*,3,13,2.8µM*,-5%
Cc1ccccc1-c1noc(-c2cccnc2N(C)Cc2ccc(Cl)cc2)n1,13%[46.1 µM],.,.,-8%[46.1 µM],.
O=C(Nc1nc2ccccc2s1)c1cccc(N2C(=O)CCC2=O)c1,8%,-18,-4,-11%,1%
C[C@H]1CCC(=O)N([C@H](COc2ccccc2)Cc2ccccc2)CC1,.,-1,-2,.,1%
CCOc1cccc(C(=O)NC(=S)Nc2ccccc2)c1,?,141*,104*,?,29%
Cc1cc(C)c2nc(NCc3ccccc3O)sc2c1,.,114*,22*,.,-9%
O=c1c2ccccc2cnn1CCOc1cccc(Br)c1,?,120*,51*,?,-15%
Cc1ccc([N+](=O)[O-])cc1S(=O)(=O)NCC1COc2ccccc2O1 (stereo not given),.,-9,9,.,-1%
O=C(/C=C/c1ccc(Br)cc1)c1ccc(NC(=O)c2ccco2)cc1,-5%,14,27*,?,-1%
N#Cc1nc(-c2ccco2)oc1NCCCN1CCOCC1,1%,47,-1,6%,-13%
Cc1ccc(-c2nn(C)c(=O)c3ccccc23)cc1S(=O)(=O)NCCN(C)C,-21%[46.1 µM],-5,-2,11µM*,0%
CC(C)[C@H](NC(=O)[C@H]1N2C(=O)c3ccccc3C2SC1(C)C)C(=O)NCc1ccco1 (stereo not given in full),.,-3,-14,.,-5%
SMILES,Lassa entry inh,Shiga toxin inh,CHX counter,MARV entry inh,AMA1 RON2 block
O=C1c2ccccc2C(=O)N1Cc1cc(-c2ccccc2)no1,-6%,27*,19*,22%,10%
O=C(Cc1cccs1)Nc1ccccc1F,?,91,18*,?,15%
O=C(NC(c1ccc(-c2ccccc2)cc1)c1cnccn1)C1CCN(CCCOc2ccccc2)CC1 (stereo not given),.,.,.,.,-17%
CCCOc1ccc(-c2nonc2NC(=O)c2oc3ccc(Cl)cc3c2C)cc1OCCC,12%[46.1 µM],.,.,18%[46.1 µM],.
O=C(NCCc1c[nH]c2ccccc12)C(=O)c1c[nH]c2ccccc12,.,-2,-6,.,0%
Fc1ccc(-c2nc3n(n2)Cc2ccccc2-3)cc1,13µM*,66*,42*,?,-8%
CC1=C(C(=O)Nc2ccccc2)C(c2ccc(Br)cc2)n2nc(CCCO)nc2N1 (stereo not given),-16%[46.1 µM],.,.,1%[46.1 µM],.
CC1=CC(C)(C)Nc2ccc(Cc3ccc4c(c3)C(C)=CC(C)(C)N4)cc21,.,-6,-7,.,16µM*
CSc1n[nH]c(-c2ccc(C(F)(F)F)cc2)n1,15%[46.1 µM],107*,41*,?,2%
COc1cccc(NC(=O)CNCc2ccccc2)c1,.,62*,29*,.,-3%
COc1ccc(/C=N/NC(=O)CSc2ccccc2)cc1OC,?,13,14*,21%,9%
CCCOCCc1nnc(N)s1,-12%[46.1 µM],-11,4,2%[46.1 µM],-17%
CCCCc1nc2c(c3c1C[C@H](C)OC3)CN(S(=O)(=O)CCCC)CC2,.,.,.,-1%[14.2 µM],.
COc1ccc(C(=O)O/N=C(\N)c2ccccc2)cc1OC,?,91*,44*,?,-1%
CCOC(=O)Cn1c(=O)oc2cc(S(=O)(=O)Nc3cc(OC)cc(OC)c3)ccc21,1%[46.1 µM],.,.,-1%[46.1 µM],.
COc1ccccc1C(=O)N/N=C/c1ccc2c(c1)OCO2,?,89*,35*,?,-4%
Cc1cn(CC(=O)NCCCN2CCCC2=O)c(=O)[nH]c1=O,.,.,.,.,11%
COc1ccccc1CNCC(=O)Nc1ccc(N(C)C)cc1,.,111*,50*,.,?
Cc1c(C)c2ccc(OCC(=O)Nc3cccnc3)c(C)c2oc1=O,.,32,26*,.,4%
NC(=O)Cn1nc(-c2ccccc2)nc1-c1ccccc1,1%,.,.,5%,0%
Cc1ccnc(NC(=O)CCCc2ccccc2)c1,16%,74*,58*,?,3%
CC1CCN(CC2CCN(C(=O)Nc3ccc(Br)cc3F)CC2)CC1,20%[46.1 µM],.,.,.,.
CCCc1ccc2oc(C(=O)NCCCN3CCOCC3)c(C)c2c1,28%[46.1 µM],67*,50*,?,13%
Cc1c(O)ccc(NC(=O)/C=C/c2ccccc2)c1C,0%,48*,12,16%[46.1 µM],5%
Cc1[nH]c2ccccc2c1/C=N/Nc1ccc([N+](=O)[O-])cc1,21%,77*,19*,-19%,-27%
O=C(Nc1cccnc1Cl)c1ccc(Cl)c([N+](=O)[O-])c1,0%,17,6,-2%,-1%
COc1cc(C(=O)O[C@H]2C/C(C)=C/CC/C(C)=C/[C@@H](O)C2C(C)C)ccc1O (stereo not given in full),.,-2,11,.,.
Cc1noc(C)c1COC(=O)c1ccc(-c2nc3ccccc3s2)s1,?,73*,18*,-30%,9%
C[C@H](NC(=O)c1ccccc1Cl)C(=O)OCc1cn2cc(Cl)ccc2n1,4%,.,.,-9%,15%
CCOC(=O)C1CCCN(C(=O)c2ccc(-c3ccc([N+](=O)[O-])cc3)o2)C1 (stereo not given),16%,.,.,?,?

# Screening data (PubChem)
